Test results taken from the supplement of paper PMC6555819.

Experiments:
Assay in all cases: PBM binding z-score (relative to random genomic background probes); higher = stronger binding; sequences stand for … in GC…GCGATTGACAGCGTAGAATGAAGG
[1] = tested on: PPARg:RXRa DBDmut IVT, anti-RXR (DBD mutation: RXRa K156A/R161A, NR concentration 270 nM, RXRa partner concentration 90 nM)
Summary of the method: (§1)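 For binding z-scores, the reference was random background probes on custom Agilent 4×180K protein-binding microarrays. These arrays were incubated 1 h with ligand-free nuclear receptor dimers in PBS pH 7.4, 2% milk, 0.02% Triton X-100, 1 mM DTT, 0.2 mg/mL BSA and 0.4 mg/ml salmon testes DNA. Fluorescence was scanned after antibody detection of each partner (one per run) and regression-normalized.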

[2] = tested on: PPARg:RXRa IVT, anti-PPARg (NR concentration 270 nM, RXRa partner concentration 90 nM)
Summary of the method: as §1

[3] = tested on: PPARg DBDmut:RXRa IVT, anti-PPARg (DBD mutation: PPARg1 K132A/R137A, NR concentration 270 nM, RXRa partner concentration 90 nM)
Summary of the method: as §1

[4] = tested on: PPARg DBDmut IVT, anti-PPARg (DBD mutation: PPARg1 K132A/R137A, NR concentration 270 nM)
Summary of the method: as §1

[5] = tested on: PPARg homodimer (NR concentration 180 nM)
Summary of the method: as §1

[6] = tested on: PXR:RXRa (NR concentration 270 nM, RXRa partner concentration 90 nM)
Summary of the method: as §1

[7] = tested on: PXR homodimer (NR concentration 270 nM)
Summary of the method: as §1

[8] = tested on: RARa:RXR (NR concentration 270 nM, RXRa partner concentration 90 nM)
Summary of the method: as §1

[9] = tested on: RARa homodimer (NR concentration 270 nM)
Summary of the method: as §1

[10] = tested on: RARb:RXRa (NR concentration 270 nM, RXRa partner concentration 90 nM)
Summary of the method: as §1

Sequence	PBM binding z-score [1]	PBM binding z-score [2]	PBM binding z-score [3]	PBM binding z-score [4]	PBM binding z-score [5]	PBM binding z-score [6]	PBM binding z-score [7]	PBM binding z-score [8]	PBM binding z-score [9]	PBM binding z-score [10]
CCAGACAGGTGAGAAGGTACCTCAGCCTCGATTA	0.836	0.42	-0.603	-0.799	0.408	-0.434	-0.569	-0.0825	-0.214	0.313
AAACCAAGGTGATCGTGAGGTCGTTGATACTAAC	0.846	1.19	0.252	0.247	0.649	3.05	1.5	2.16	-0.27	1.24
CAAACTAGGTCAAGAGGTCCAAGTCCGCTTCCCG	8.55	8.32	1.57	0.903	1.86	1.58	0.285	2.21	0.1	4.02
CCGAGTAGGTTATGGGCCATTCAGGCAACGGTGA	3.19	2.58	-0.937	-0.608	1.06	-0.326	-0.187	-0.0932	-0.148	0.816
GCTTGTAGATCAAGGTCAAGAAAGACTAAGCTAA	2.14	2.87	0.431	-0.296	1.34	2.63	0.449	3.08	0.173	3.5
AGTCAAAGTTCAACTAGGTAACGTAAGATATGCT	1.28	4.36	2.11	1.11	3.26	5.04	3.96	4.28	2.01	5.16
CGTCAAACTTCAAGGTAACGTAACAGAAAGCAGC	0.101	0.749	0.373	0.926	0.291	0.178	0.193	0.544	-0.134	0.507
GCTAGTTGGTCAGGAAAAGGTCACACACCGGTCG	0.896	2.59	-0.101	0.0698	5.18	4.97	1.13	5.97	3.68	4.17
CTCGAAAGGTCGGTTGAGTTGAGTATACGGATAA	0.55	0.513	0.723	0.673	1.04	3.89	0.374	1.81	0.0679	2.71
GCGACTGGGGCATCACCAGGTTACCATAACTTAA	3.65	3.39	-0.477	-0.785	0.0676	0.244	-0.357	0.695	-0.656	0.96
ATCTCTAGGTAAAAGTTGAGTGAATCCCGAGGAT	2.05	2.5	1.01	1.53	0.688	0.0685	0.147	0.3	0.494	0.471
ACAGATAGGTGATGAAGGTAACTCAGGCTATCAT	0.825	0.996	0.38	0.000268	0.111	0.00334	-0.296	0.286	0.188	0.11
TCTTGTAGATCAATAGAGGTTAAGACAGTGCGCT	1.86	0.857	0.686	0.616	0.896	2.24	0.168	1.71	0.602	0.993
GCTGCTAGGTCAAGTTGGTCAGCTAACGGGTACG	4.62	4.19	-0.715	-0.257	1.75	1.68	-0.361	2.19	0.462	4.38
AGTCAAAGTTCAGGACGAGGTATCGTAAAGCACG	-0.507	0.996	0.0216	0.419	1.39	2.32	1.4	2.06	0.462	4.09
GTACAAAGGTGAATAGGTCGTTGATGAGTAGGCG	2.92	4.14	1.72	0.526	2.64	2.15	0.501	3.42	1.23	3.49
GGAACGAGGGCAAGTTGGTAGCAGAGTTTGATGG	3.6	2.34	-0.479	-0.423	0.722	0.696	0.853	0.662	-0.182	2.79
GTACCAAGGTGAGTAGGTCGTTGATGAGTAGGCG	1.77	2.68	-0.145	-1.14	0.691	0.089	0.0427	0.391	0.166	1.16
TCATACAGGTAAAGGTGAAAGTCGAACGATATGA	2.37	2.45	1.8	0.696	0.957	1.03	0.178	1.82	1.18	2.19
ACAGACAGGTGATGAAGGAAACTCAGGCTATCAT	-0.00583	0.186	0.678	0.42	0.36	-0.196	0.0696	0.162	0.228	0.275
TCTAGTTGGTCACTGAGGTCACACACGACGGGTA	2.68	4.25	2.09	2.11	4.13	4.97	2.81	5.06	2.05	4
TCGAGTAGGCTAGTCGGGGCATTCAGCCAACATA	0.821	0.0917	-1.43	-1.24	-0.694	-0.462	-0.889	-0.446	-1.18	-0.223
AGTCAAAGTTCAGGATGAGGTAACGTAAAGCACG	0.224	2.35	0.915	0.721	2.23	3.14	1.49	3.09	0.768	4.37
